BAZ2B inh: qHTS Assay for Inhibitors of BAZ2B. Bromodomain adjacent to zinc finger domain protein 2B (Homo sapiens), Q9UIF8. AlphaScreen BAZ2B-H3K14Ac peptide displacement. Potency, µM (top dose mostly 114 µM), most hits filed as inhibitors. 360,000 tested, 4.4% active. AID 504333, 2011; note: nearly all actives have a fitted effect of over 60% in size
Target sequence (Q9UIF8 whole entry, looked up, the tested form may be a part): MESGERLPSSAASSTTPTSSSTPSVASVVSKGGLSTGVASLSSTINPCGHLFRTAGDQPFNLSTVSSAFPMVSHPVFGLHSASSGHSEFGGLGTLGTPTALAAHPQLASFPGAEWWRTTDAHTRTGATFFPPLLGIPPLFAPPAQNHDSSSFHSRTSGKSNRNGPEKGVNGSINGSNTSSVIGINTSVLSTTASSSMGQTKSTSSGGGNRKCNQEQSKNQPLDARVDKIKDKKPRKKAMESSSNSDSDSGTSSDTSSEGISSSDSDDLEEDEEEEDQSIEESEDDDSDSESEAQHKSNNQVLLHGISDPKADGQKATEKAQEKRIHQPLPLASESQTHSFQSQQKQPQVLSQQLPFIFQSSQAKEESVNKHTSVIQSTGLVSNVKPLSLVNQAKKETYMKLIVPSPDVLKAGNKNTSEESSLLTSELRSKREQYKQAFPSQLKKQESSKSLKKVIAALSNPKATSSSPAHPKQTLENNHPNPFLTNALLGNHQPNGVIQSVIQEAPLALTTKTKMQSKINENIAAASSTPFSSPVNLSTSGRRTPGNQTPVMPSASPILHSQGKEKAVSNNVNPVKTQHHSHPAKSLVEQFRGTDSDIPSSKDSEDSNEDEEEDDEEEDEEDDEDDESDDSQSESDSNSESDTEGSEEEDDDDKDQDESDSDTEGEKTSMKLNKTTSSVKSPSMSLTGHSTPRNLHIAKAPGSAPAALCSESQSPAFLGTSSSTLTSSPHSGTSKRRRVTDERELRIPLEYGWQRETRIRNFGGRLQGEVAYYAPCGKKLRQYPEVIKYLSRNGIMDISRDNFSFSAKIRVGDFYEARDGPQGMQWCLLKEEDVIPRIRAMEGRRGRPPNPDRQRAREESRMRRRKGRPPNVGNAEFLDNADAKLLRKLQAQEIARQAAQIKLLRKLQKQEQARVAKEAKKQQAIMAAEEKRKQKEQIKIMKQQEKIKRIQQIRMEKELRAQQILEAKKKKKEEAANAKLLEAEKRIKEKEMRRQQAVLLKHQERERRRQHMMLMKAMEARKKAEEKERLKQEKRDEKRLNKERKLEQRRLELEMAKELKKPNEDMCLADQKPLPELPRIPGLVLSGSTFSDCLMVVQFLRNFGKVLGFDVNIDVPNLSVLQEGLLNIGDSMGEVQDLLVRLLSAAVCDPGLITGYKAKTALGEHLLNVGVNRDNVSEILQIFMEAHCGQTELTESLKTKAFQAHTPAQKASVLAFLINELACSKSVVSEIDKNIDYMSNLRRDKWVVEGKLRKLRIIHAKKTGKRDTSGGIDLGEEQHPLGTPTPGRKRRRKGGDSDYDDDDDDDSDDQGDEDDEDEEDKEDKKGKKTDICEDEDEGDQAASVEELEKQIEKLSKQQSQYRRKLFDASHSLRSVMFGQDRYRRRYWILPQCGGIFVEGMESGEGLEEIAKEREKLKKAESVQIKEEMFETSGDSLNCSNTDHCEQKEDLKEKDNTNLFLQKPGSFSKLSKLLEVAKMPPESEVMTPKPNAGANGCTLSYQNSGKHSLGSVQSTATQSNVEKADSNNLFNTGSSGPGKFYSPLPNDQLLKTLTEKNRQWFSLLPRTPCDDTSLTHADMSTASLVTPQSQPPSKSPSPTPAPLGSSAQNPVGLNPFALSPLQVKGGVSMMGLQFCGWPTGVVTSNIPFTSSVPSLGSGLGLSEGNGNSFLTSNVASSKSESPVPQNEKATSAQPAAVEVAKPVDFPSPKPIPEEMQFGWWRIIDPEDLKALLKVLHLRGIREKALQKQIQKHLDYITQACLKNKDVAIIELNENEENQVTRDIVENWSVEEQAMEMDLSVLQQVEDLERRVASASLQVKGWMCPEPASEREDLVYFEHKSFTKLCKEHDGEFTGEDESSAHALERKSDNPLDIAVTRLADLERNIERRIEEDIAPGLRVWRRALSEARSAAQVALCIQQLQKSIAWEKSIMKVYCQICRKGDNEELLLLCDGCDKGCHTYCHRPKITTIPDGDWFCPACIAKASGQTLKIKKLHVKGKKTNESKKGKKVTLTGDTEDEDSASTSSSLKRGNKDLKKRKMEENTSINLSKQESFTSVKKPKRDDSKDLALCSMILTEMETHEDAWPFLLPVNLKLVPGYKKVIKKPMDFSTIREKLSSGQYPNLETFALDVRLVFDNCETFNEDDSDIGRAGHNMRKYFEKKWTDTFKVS
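AlphaScreen displacement of biotin-H3(5-23)K14Ac peptide (50 nM final) from BAZ2B (50 nM final) in PBS pH 7.4, 0.01% Tween-20; complex preformed 30 min RT, then compounds (top 110 uM) 30 min RT, beads 20 min dark.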
HP1b binding inh: HTS for Inhibitors of HP1-beta Chromodomain Interactions with Methylated Histone Tails; Chromobox protein homolog 1 (Homo sapiens), P83916; AlphaScreen HP1-beta / biotin-H3K9me3 peptide binding; Potency, µM (titrated, usually from 114 µM), most hits filed as inhibitors; 390,000 tested, 0.56% active; AID 540317, 2011; note: nearly all actives have a fitted effect of over 70% in size
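Compound inhibition of the preformed complex between 50 nM HP1-beta and 50 nM biotinylated H3K9me3 peptide was read by AlphaScreen. Buffer was PBS pH 7.4 with 0.01% Tween-20. Incubations ran 30 min at room temperature, with 10 ug/mL donor/acceptor beads.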
G9a block: qHTS Assay for Inhibitors of Histone Lysine Methyltransferase G9a. Potency, µM (top dose mostly 102 µM), most hits filed as inhibitors. 350,000 tested, 8.8% active. G9a H3K9 monomethylation, AlphaScreen, 2 h; note: nearly all actives have a fitted effect of over 75% in size
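Chemiluminescent proximity detection of H3K9 monomethylation, read after 10 min bead incubation in the dark. Reaction: 20 nM G9a, 500 nM biotin-H3K9 peptide, 20 uM SAM cofactor, 2 h, room temperature, following 15 min enzyme-compound preincubation.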
L3MBTL1 block: qHTS Assay for the Inhibitors of L3MBTL1; Lethal(3)malignant brain tumor-like protein 1 (Homo sapiens), Q9Y468; AlphaScreen L3MBTL1–H3K9me1 peptide binding; Potency, µM (highest dose often 57.1 µM), hits mostly inhibitors; 230,000 tested, 0.66% active; AID 485360, 2010; note: nearly all actives have a fitted effect of over 60% in size
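L3MBTL1 (50 nM) pre-complexed 30 min with biotinylated H3(1-15)K9me1 peptide (75 nM), then compounds added for 30 min at room temperature; AlphaScreen streptavidin donor/nickel chelate acceptor beads (10 ug/mL final) read after 30 min dark incubation.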
Sfp PPTase inh: qHTS Assay for Inhibitors of Bacillus subtilis Sfp phosphopantetheinyl transferase (PPTase) | 4'-phosphopantetheinyl transferase ffp (Bacillus subtilis), Q9F4F7 | Biochemical Sfp PPTase activity, qHTS | Potency, µM, usual class: inhibitors | 310,000 tested, 3.5% active;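 note: the enzyme is Sfp with the accession as filed and its product quenches rhodamine fluorescence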
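Fluorescence-quenching assay with 15 nM Sfp, 5 uM rhodamine-CoA and 12.5 uM BHQ-2-labelled ybbR peptide in pH 7.6 Hepes/MgCl2 buffer. Enzyme was pre-incubated with compound for 15 min at room temperature. Rate was taken from the 30-min fluorescence change (525/598 nm).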
JMJD2A Tudor: qHTS Assay for Inhibitors of JMJD2A-Tudor Domain. AID 504339, 2011. Lysine-specific demethylase 4A (Homo sapiens), O75164. AlphaScreen JMJD2A-Tudor / H3K4me3 peptide binding. Potency, µM (titrated, usually from 114 µM), hits mostly inhibitors. 390,000 tested, 4.4% active; note: nearly all actives have a fitted effect of over 50% in size
A number is an active result; – = inactive; ? = inconclusive; · = not tested or not shown; ! = a repeat was not active; [ ] = dose if it differs, or a comment. Sampled rows, rich in hits. Any-hit rate of the full collection: about 12%. Calls come from the whole dose curve; as a rule, active = well fitted curve in the direction sought with a large enough effect; inconclusive = small, poorly fitted or top-dose-only effect, or another doubt; inactive = no such curve, though single readings can be large; an effect the other way counts as inactive or inconclusive.

SMILES | BAZ2B inh | HP1b binding inh | G9a block | L3MBTL1 block | Sfp PPTase inh | JMJD2A Tudor
CN1CCN(C(c2ccc(F)cc2)c2ccc3cccnc3c2O)CC1 (stereo not drawn) | · | – | · | · | · | –
O=C(CCN1C(=O)/C(=C/c2ccccc2Cl)SC1=S)NCCCN1CCOCC1 | ? | – | ? | · | – | ?
Clc1ccc(-n2nnnc2-c2ccccc2)cc1 | – | – | 45µM | – | – | –
Cc1cc(O)ccc1Nc1nc(-c2sc(N)nc2C)cs1 | – | – | – | – | – | 50.1µM
CCOC(=O)c1cc(-c2ccccc2)n(CCC(=O)Nc2nc3c(C)cccc3s2)c1C | – | – | – | · | · | ?
O=C1CSC(=S)N1N=C1CCCCCC1 | – | – | ? | – | 17.8µM | –
CCOc1ccc(-c2cnc(NCc3ccc(OC)cc3OC)n2C)cc1 | ? | ? | 16µM | · | · | 28µM
CC(C)Nc1nc(Cl)nc(Nc2ccccc2)n1 | – | – | · | – | – | –
CCCc1ccc(-c2c(C)sc(N)c2C#N)cc1 | ? | ? | 40µM | · | 35µM | –
O=C(Nc1ccc(Br)cc1)c1ccccc1Br | – | – | ? | · | – | –
Cc1cnc(CNC(=O)C2CCC(=O)N(CCc3ccc(Cl)cc3)C2)cn1 (stereo not drawn) | – | – | · | · | – | –
CCN(Cc1ccncc1)C(=O)c1cc(COc2ccc(F)cc2F)on1 | – | – | 39.8µM | · | – | –
CCOc1ccc2c(c1)nc(SCC(=O)c1ccc(Br)s1)n2C | – | – | 39.8µM | – | 31.6µM | 39.8µM
O=C(COC(=O)c1ccccn1)Nc1cccc(Cl)c1Cl | ? | – | 50.1µM | – | – | –
CCCNC(=O)c1ccc2c(c1)ncn2-c1ccccc1OC | – | – | – | – | – | –[11.4 µM]
O=C(NCCc1nc2ccccc2n1CCOc1cccc2ccccc12)C1CCCCC1 | · | – | · | · | · | –
CC(=O)N1CCc2cc(C(=O)CN3CCN(c4cccc(Cl)c4)CC3)ccc21 | – | – | 22.4µM | – | – | –
C=CCNC(=S)/N=c1/ccccn1C | – | – | 35µM | – | – | –
COc1ccc(C(=O)N2CCC[C@@]3(CCN(Cc4nccs4)C3)C2)cc1 | · | · | –[12.7 µM] | · | – | ·
CC(=O)N1CCCc2ccc(NC(=O)c3ccc(OC(C)C)cc3)cc21 | – | – | –[12.7 µM] | · | · | –
O=C1NC(=S)SC1=Cc1cccs1 | · | ? | · | · | · | –
Cc1cc(C)cc(NC(=S)NCc2cccn2C)c1 | 50µM | – | – | – | – | ?
Cc1cccc2sc(N(CCCN(C)C)C(=O)c3nc4ccccc4s3)nc12 | – | – | 10µM | – | 79.4µM | –
S=c1[nH]nc(-c2ccncc2)n1Cc1ccccc1 | · | – | 10µM | – | – | 7.9µM
Cc1ccc(N=Nc2c(O)n(CN3CCOCC3)c3ccccc23)cc1 | – | – | – | – | – | –
CCCCNC(=S)Nc1ccccc1Cc1ccccc1 | 50.1µM | – | – | – | – | –

Bioassay records (PubChem BioAssay)
